According to PubChem BioAssay (Tox21):
Values without a mark were called inactive. Results filed as inconclusive are left out. Where a call stands in place of a potency, no number is given. Calls of active or inactive are those of the source. Unless noted, calls come from the whole dose curve.

Legend:
[1] = Nuclear factor erythroid 2-related factor 2/antioxidant responsive element (Nrf2/ARE) small molecule agonists: qHTS cell viability counter screen in human keratinocytes (AID 1919968; active = well fitted curve in the direction sought with a large enough effect in the repeat runs; an effect the other way counts as inactive or inconclusive; note: nearly all actives have a fitted effect of over 55% in size; note: potency is the fitted concentration of half-maximal effect)
Outline: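 Seed 1,500 KeratinoSens cells per well, then incubate 5 h at 37 C/5% CO2. Add compounds in DMSO and incubate 23 h. Add CellTiter-Fluor, wait 1 h and read fluorescence.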

[2] = Nuclear factor erythroid 2-related factor 2/antioxidant responsive element (Nrf2/ARE) small molecule agonists: luciferase reporter gene qHTS assay in human keratinocytes (AID 1919969); note: nearly all actives have a fitted effect of over 35% in size
[3] = molecular target: Gonadotropin-releasing hormone receptor (Homo sapiens) (UniProt P30968); assay: Human gonadotropin-releasing hormone receptor (GnRHR) small molecule agonists, calcium flux assay in GnRHR-HEK293 cells (AID 1920063); note: nearly all actives have a fitted effect of over 35% in size
Outline: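 Cells: HEK293 stably expressing human GnRHR. Steps: overnight (18 h) culture, 1 h calcium dye loading at 37 C, compound addition, kinetic fluorescence read at 480/540 nm. Each compound tested at 15 concentrations in triplicate.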

[4] = molecular target: KiSS-1 receptor (Homo sapiens) (UniProt Q969F8); assay: Human kisspeptin (KISS1R) small molecule agonists, calcium flux assay in KISS1R-HEK293 cells (AID 1920064; active = well fitted curve in the direction sought with a large enough effect in the repeat runs; an effect the other way counts as inactive or inconclusive)
Outline: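 Cells plated and incubated 18 h; dye added, 1 h at 37 C; compounds in DMSO pinned in; signal read at 480/540 nm every second for 3 min. Each compound tested at 15 concentrations in triplicate.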

[5] = G protein-coupled receptor (GPCR) small molecule agonists, calcium flux assay: HEK293 wild type cell line counter screen (AID 1920065)
Outline: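 Counter-screen of the Tox21 10K library for non-specific calcium release: dye-loaded cells received compounds in DMSO and were monitored by kinetic fluorescence (480/540 nm, 3 min). Fifteen concentrations, run in triplicate.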

[6] = p53 small molecule agonists, cell-based qHTS assay with human liver microsomes: qHTS cell viability counter screen (AID 1963579); note: nearly all actives have a fitted effect of over 45% in size
Outline: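 Metabolic activation used human liver microsomes and NADPH, both 0.5 mg/mL final, over 16 hours at 37 C on p53RE-bla cells (4,000/well). Cytotoxicity measured by CellTiter-Glo luminescence, 30 min at room temperature.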

[7] = p53 small molecule agonists, cell-based qHTS assay: qHTS cell viability counter screen (AID 1963581); note: nearly all actives have a fitted effect of over 45% in size
Outline: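 Cells: HCT-116 with p53 response element-driven beta-lactamase. Treatment: 16 h, 37 C, compounds in DMSO. Read: CellTiter-Glo luminescence after 30 min RT.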

[8] = molecular target: 5-hydroxytryptamine receptor 2A (Homo sapiens) (UniProt P28223); assay: 5-hydroxytryptamine receptor 2A (HTR2A) small molecule antagonists, cell-based qHTS assay (AID 1963586); note: nearly all actives have a fitted effect of over 45% in size
Outline: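 Antagonist-mode intracellular calcium assay: DOI (4 nM) added after 5 min compound pre-incubation at room temperature to dye-loaded HTR2A-CHO cells. Fluorescence followed for 3 min, sampled every second.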

[9] = molecular target: 5-hydroxytryptamine receptor 2A (Homo sapiens) (UniProt P28223); assay: 5-hydroxytryptamine receptor 2A (HTR2A) small molecule agonists, cell-based qHTS assay (AID 1963587); note: nearly all actives have a fitted effect of over 30% in size
Outline: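 HTR2A-CHO cells, plated 18 h at 37 C/5% CO2, dye-loaded 1 h at 37 C; compounds in DMSO added by pin tool (agonist mode). Intracellular calcium flux read as kinetic fluorescence on FDSS over 2 min at 1 s intervals.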

[10] = molecular target: Muscarinic acetylcholine receptor M1 (Homo sapiens) (UniProt P11229); assay: Cholinergic receptor muscarinic 1 (CHRM1) small molecule antagonists, cell-based qHTS assay (AID 1963588); note: nearly all actives have a fitted effect of over 40% in size
Outline: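 CHRM1-CHO calcium-flux assay, antagonist mode. Cells were seeded 18 h, dye-loaded 1 h at 37 C and given compound for 5 min at RT, then acetylcholine was added at 50nM. FDSS fluorescence was read 3 min; 15 concentrations, three runs.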

[11] = molecular target: Muscarinic acetylcholine receptor M1 (Homo sapiens) (UniProt P11229); assay: Cholinergic receptor muscarinic 1 (CHRM1) small molecule agonists, cell-based qHTS assay (AID 1963589); note: nearly all actives have a fitted effect of over 35% in size
Outline: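 Agonist-mode qHTS in CHO cells stably carrying human muscarinic M1. Intracellular calcium is tracked by fluorescence every second after compound transfer; each compound runs at 15 concentrations in three independent runs.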

[12] = molecular target: Beta-2 adrenergic receptor (Homo sapiens) (UniProt P07550); assay: Adrenergic beta2 receptor (ADRB2) small molecule antagonists, cell-based qHTS assay (AID 1963592); note: series mostly up to about 92 µM; nearly all actives have a fitted effect of over 50% in size
Outline: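 Cells (CHO, stable ADRB2 overexpression) incubated 18-20hr at 37C; compounds added from DMSO; agonist mix (1nM isoproterenol, 100uM IBMX, 25uM Ro-20-1724) added; 0.5hr RT; d2-cAMP and anti-cAMP-cryptate added; 1hr RT; 665/615 nm read.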

[13] = molecular target: D(2) dopamine receptor (Homo sapiens) (UniProt P14416); assay: Dopamine D2 receptor (DRD2) small molecule agonists, cell-based qHTS assay (AID 1963594); note: nearly all actives have a fitted effect of over 35% in size; note: potency is the fitted concentration of half-maximal effect
Outline: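 HEK293 cells stably expressing DRD2 were cultured 24 h at 37 C, then given Ro20-1724 (0.1 mM final) and compounds for 10 min at room temperature. NKH477 (200nM) was then added for 30 min. cAMP was read by HTRF.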

[14] = molecular target: D(2) dopamine receptor (Homo sapiens) (UniProt P14416); assay: Dopamine D2 receptor (DRD2) small molecule antagonists, cell-based qHTS assay (AID 1963595; active = well fitted inhibition curve with a large enough effect in the signal ratio in the repeat runs, with a control signal flat; the % refers to the signal ratio)
Outline: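 Human DRD2 antagonist qHTS measuring cAMP by HTRF. The cells are exposed to compound for 10 min, then to NKH477 (200 nM) and quinpirole (12 nM) for 30 min at RT, with Ro20-1724 (0.1 mM) present throughout.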

[15] = cAMP Responsive Elements (CRE) small molecule agonists, cell-based qHTS assay (AID 1963590)
Outline: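 Agonist mode qHTS in CRE-bla HEK 293T cells: compounds dosed from DMSO for 3 h at 37 C/5% CO2, followed by LiveBLAzer B/G FRET substrate for 2 h at room temperature.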

[16] = cAMP Responsive Elements (CRE) small molecule antagonists, cell-based qHTS assay (AID 1963591; active = well fitted inhibition curve with a large enough effect in the signal ratio in the repeat runs, not every such curve was filed as active; the % refers to the signal ratio)
Outline: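 Antagonist mode: test compounds are co-incubated with the adenylyl cyclase activator NKH477 (0.25 uM final) on CRE-bla HEK293T cells for 3 h at 37 °C, followed by LiveBLAzer substrate loading.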

[17] = molecular target: Beta-2 adrenergic receptor (Homo sapiens) (UniProt P07550); assay: Adrenergic beta2 receptor (ADRB2) small molecule agonists, cell-based qHTS assay (AID 1963593);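 note: CHO cells stably overexpressing human ADRB2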
Outline: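 CHO cells stably over-expressing ADRB2 were plated overnight at 37C, then dosed with compounds plus a stimulation mix containing 100uM IBMX and 25uM Ro-20-1724 for 0.5hr at room temperature. cAMP was measured by HTRF competition, 1hr.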

[18] = p53 small molecule agonists, cell-based qHTS assay with rat liver microsomes: qHTS cell viability counter screen (AID 1963580); note: nearly all actives have a fitted effect of over 45% in size
Outline: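 In HCT-116 cells carrying a p53 response element-bla reporter, compounds were metabolically activated in situ by rat liver microsomes with NADPH over 16 h. Cell ATP content then served as the cytotoxicity measure.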

[19] = p53 small molecule agonists, cell-based qHTS assay (AID 1963582; active = well fitted activation curve with a large enough effect in the signal ratio in the repeat runs, not every such curve was filed as active; the % refers to the signal ratio)
Outline: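 Quantitative HTS in p53RE-bla cells: after a 5 h settling period, compounds delivered in DMSO were left on cells for 16 h at 37 C, and reporter induction was measured as fluorescence following 2 h substrate loading.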

Chain of 5-hydroxytryptamine receptor 2A (Homo sapiens) (P28223 whole entry, looked up): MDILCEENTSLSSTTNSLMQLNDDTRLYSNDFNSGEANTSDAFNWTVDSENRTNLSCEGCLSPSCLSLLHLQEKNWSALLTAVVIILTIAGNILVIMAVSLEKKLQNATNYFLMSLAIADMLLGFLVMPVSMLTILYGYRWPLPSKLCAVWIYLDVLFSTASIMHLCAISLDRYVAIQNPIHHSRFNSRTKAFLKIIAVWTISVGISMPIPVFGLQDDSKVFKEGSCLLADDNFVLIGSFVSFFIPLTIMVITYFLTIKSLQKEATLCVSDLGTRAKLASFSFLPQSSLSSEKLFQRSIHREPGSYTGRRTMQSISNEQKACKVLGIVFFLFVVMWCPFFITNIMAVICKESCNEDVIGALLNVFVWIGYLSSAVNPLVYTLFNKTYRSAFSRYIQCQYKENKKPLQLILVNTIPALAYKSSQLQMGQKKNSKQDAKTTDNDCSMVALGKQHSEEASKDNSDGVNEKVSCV
Chain of Beta-2 adrenergic receptor (Homo sapiens) (P07550 whole entry, looked up): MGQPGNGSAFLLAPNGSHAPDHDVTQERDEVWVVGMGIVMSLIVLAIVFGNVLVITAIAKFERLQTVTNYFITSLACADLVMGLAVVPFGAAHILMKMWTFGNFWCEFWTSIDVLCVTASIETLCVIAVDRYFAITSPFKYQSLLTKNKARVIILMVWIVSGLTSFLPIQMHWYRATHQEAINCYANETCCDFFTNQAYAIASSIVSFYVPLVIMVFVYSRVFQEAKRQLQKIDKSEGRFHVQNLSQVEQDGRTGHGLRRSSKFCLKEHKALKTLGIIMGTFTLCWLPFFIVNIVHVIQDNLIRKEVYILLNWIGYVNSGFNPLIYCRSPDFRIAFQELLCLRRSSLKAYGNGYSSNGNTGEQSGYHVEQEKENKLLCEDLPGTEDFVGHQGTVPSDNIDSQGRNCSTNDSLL
Chain of Gonadotropin-releasing hormone receptor (Homo sapiens) (P30968 whole entry, looked up): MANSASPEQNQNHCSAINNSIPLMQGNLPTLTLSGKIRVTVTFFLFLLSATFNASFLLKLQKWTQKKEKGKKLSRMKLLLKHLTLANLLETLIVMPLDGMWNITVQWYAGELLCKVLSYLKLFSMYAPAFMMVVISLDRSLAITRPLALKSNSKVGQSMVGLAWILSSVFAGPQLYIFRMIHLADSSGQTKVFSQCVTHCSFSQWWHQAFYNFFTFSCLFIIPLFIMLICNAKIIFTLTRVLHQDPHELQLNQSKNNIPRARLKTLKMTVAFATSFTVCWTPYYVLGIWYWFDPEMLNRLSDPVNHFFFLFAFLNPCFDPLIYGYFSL
Chain of KiSS-1 receptor (Homo sapiens) (Q969F8 whole entry, looked up): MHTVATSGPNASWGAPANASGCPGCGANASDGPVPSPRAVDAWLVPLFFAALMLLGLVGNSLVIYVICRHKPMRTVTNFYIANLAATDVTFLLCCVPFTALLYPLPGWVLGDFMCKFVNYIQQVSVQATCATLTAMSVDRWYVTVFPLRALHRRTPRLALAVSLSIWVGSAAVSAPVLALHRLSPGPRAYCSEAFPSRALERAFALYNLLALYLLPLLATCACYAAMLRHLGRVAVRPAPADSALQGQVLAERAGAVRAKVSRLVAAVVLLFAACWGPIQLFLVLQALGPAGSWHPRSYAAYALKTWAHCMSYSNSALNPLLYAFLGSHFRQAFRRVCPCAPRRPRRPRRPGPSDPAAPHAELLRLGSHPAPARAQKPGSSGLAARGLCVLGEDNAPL
Chain of Muscarinic acetylcholine receptor M1 (Homo sapiens) (P11229 whole entry, looked up): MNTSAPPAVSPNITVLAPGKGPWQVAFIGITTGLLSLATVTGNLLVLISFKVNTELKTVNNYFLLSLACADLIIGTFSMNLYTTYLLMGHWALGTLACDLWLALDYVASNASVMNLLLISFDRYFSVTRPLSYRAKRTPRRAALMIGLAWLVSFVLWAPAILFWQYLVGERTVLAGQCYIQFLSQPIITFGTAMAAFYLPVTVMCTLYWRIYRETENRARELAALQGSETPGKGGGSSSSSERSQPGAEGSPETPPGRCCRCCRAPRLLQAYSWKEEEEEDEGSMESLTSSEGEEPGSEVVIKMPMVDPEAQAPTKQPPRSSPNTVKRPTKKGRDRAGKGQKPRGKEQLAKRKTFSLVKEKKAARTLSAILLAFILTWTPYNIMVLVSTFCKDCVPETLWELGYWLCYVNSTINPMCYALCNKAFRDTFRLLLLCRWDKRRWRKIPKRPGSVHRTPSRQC
Chain of D(2) dopamine receptor (Homo sapiens) (P14416 whole entry, looked up): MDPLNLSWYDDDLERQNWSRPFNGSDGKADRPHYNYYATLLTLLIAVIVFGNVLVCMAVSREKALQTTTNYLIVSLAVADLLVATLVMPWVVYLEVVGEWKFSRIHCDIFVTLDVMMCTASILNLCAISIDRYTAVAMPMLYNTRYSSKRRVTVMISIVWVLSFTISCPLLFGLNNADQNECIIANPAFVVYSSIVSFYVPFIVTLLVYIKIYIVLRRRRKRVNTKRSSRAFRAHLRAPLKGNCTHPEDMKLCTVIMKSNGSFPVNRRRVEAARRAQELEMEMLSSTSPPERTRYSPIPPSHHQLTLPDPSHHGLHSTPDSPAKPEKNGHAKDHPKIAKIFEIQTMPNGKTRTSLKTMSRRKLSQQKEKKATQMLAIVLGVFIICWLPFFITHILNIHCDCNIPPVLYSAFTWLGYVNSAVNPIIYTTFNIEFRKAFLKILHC

SMILES	Potency [1]	Potency [2]	Potency [3]	Potency [4]	Potency [5]	Potency [6]	Potency [7]	Potency [8]	Potency [9]	Potency [10]	Potency [11]	Potency [12]	Potency [13]	Potency [14]	Potency [15]	Potency [16]	Potency [17]	Potency [18]	Potency [19]
O=C(O)COc1ccc2ccccc2c1	inactive	inactive	inactive	inactive	inactive	inactive	inactive	inactive	inactive	inactive	inactive	inactive	inactive	inactive	–	–	–	–	–
CC(C)(C)c1ccc(N)cc1	inactive	inactive	inactive	inactive	inactive	inactive	inactive	inactive	inactive	inactive	inactive	inactive	inactive	inactive	inactive	inactive	inactive	–	–
O=C(O)c1ccc(O)c(O)c1	inactive	inactive	inactive	inactive	inactive	inactive	inactive	–	inactive	inactive	inactive	inactive	inactive	inactive	–	inactive	–	–	–
N#Cc1ccccc1O	inactive	inactive	inactive	inactive	inactive	inactive	inactive	inactive	–	inactive	inactive	inactive	inactive	inactive	inactive	inactive	inactive	–	–
COc1nc(C)nc(N)n1	inactive	inactive	inactive	inactive	inactive	inactive	inactive	–	inactive	inactive	inactive	inactive	–	inactive	inactive	inactive	inactive	–	–
OC/C(Br)=C(\Br)CO	inactive	inactive	inactive	inactive	inactive	inactive	inactive	–	inactive	inactive	–	–	inactive	inactive	inactive	–	–	–	–
CCN(CC)CC1CCCCN1CC(=O)N1c2ccccc2C(=O)Nc2cccnc21 (stereo not drawn)	inactive	inactive	inactive	inactive	inactive	inactive	inactive	inactive	inactive	inactive	–	inactive	inactive	inactive	inactive	inactive	inactive	–	–
CCCCN(CCC(=O)OCC)C(C)=O	inactive	inactive	inactive	inactive	inactive	inactive	–	–	inactive	–	inactive	inactive	inactive	inactive	inactive	inactive	inactive	inactive	–
CCCOC(=O)CC	inactive	inactive	inactive	inactive	inactive	inactive	inactive	inactive	inactive	inactive	inactive	inactive	inactive	inactive	inactive	–	–	–	–
CC(C)(O)c1ccc(C(C)(C)O)cc1	inactive	inactive	inactive	inactive	inactive	inactive	inactive	inactive	inactive	inactive	inactive	inactive	–	inactive	inactive	–	–	–	–
CCCCN(CCCC)CCC(O)c1cc2c(Cl)cc(Cl)cc2c2cc(C(F)(F)F)ccc12 (stereo not drawn)	21.1 µM (active)	inactive	inactive	inactive	inactive	inactive	inactive	inactive	inactive	inactive	inactive	inactive	inactive	inactive	inactive	–	inactive	–	–
O=S(=O)(O)c1ccc(Nc2nc(Nc3ccc(/C=C/c4ccc(Nc5nc(Nc6ccc(S(=O)(=O)O)cc6)nc(N(CCO)CCO)n5)cc4S(=O)(=O)O)c(S(=O)(=O)O)c3)nc(N(CCO)CCO)n2)cc1	inactive	inactive	inactive	inactive	inactive	inactive	inactive	inactive	inactive	inactive	inactive	inactive	inactive	inactive	–	–	–	–	inactive
CN(c1nccc(=O)[nH]1)C1CCN(c2nc3ccccc3n2Cc2ccc(F)cc2)CC1	inactive	inactive	inactive	inactive	inactive	inactive	–	–	–	inactive	inactive	inactive	inactive	inactive	–	–	–	inactive	–
Cc1cccc(C(=O)O)c1O	inactive	inactive	inactive	inactive	inactive	inactive	–	inactive	inactive	inactive	–	inactive	inactive	–	inactive	inactive	inactive	–	–
CC(C)[C@H]1CC[C@H](C)C[C@@H]1O	inactive	inactive	inactive	inactive	inactive	inactive	–	inactive	–	inactive	inactive	inactive	57.9 µM (active)	inactive	inactive	inactive	inactive	–	–
C=C[Si](OC)(OC)OC	inactive	inactive	inactive	inactive	inactive	–	inactive	inactive	inactive	inactive	inactive	inactive	inactive	inactive	inactive	inactive	inactive	inactive	–
CC(=O)OCC(=O)[C@@]12OC(C)(C)O[C@@H]1C[C@H]1[C@@H]3C[C@H](F)C4=CC(=O)C=C[C@]4(C)[C@@]3(F)[C@@H](O)C[C@@]12C	inactive	inactive	inactive	inactive	inactive	inactive	inactive	–	–	–	–	–	inactive	inactive	–	–	–	–	–
S=C([S-])NCCNC(=S)[S-].S=C([S-])NCCNC(=S)[S-].[Mn+2].[Zn+2]	inactive	inactive	inactive	inactive	inactive	–	inactive	inactive	inactive	–	inactive	inactive	inactive	–	inactive	–	–	inactive	–
CN(C)C(=O)Nc1ccccc1	inactive	inactive	inactive	inactive	inactive	–	inactive	inactive	inactive	inactive	inactive	inactive	inactive	inactive	inactive	inactive	inactive	inactive	–
CNc1ncnc2nc[nH]c12	inactive	inactive	inactive	inactive	inactive	inactive	–	inactive	inactive	inactive	inactive	inactive	inactive	inactive	inactive	inactive	inactive	–	–
COC(C)=O	inactive	inactive	inactive	inactive	inactive	–	inactive	–	inactive	inactive	inactive	inactive	inactive	inactive	inactive	inactive	–	inactive	–
CC(=O)/C(C)=C/C1C(C)=CCCC1(C)C (stereo not drawn)	inactive	inactive	inactive	inactive	inactive	–	inactive	inactive	inactive	inactive	inactive	inactive	inactive	inactive	inactive	inactive	–	inactive	inactive
CCCCCCCCNC	inactive	inactive	inactive	inactive	inactive	–	inactive	inactive	inactive	inactive	inactive	inactive	inactive	inactive	inactive	inactive	–	inactive	–
CCOc1ccc(O)cc1	inactive	inactive	inactive	inactive	inactive	inactive	–	inactive	inactive	inactive	inactive	inactive	inactive	inactive	inactive	inactive	–	–	inactive
O=C(OCC(COC(=O)c1cccnc1)(COC(=O)c1cccnc1)COC(=O)c1cccnc1)c1cccnc1	inactive	inactive	inactive	inactive	inactive	–	inactive	inactive	inactive	inactive	inactive	inactive	inactive	inactive	inactive	–	inactive	inactive	–
S=C([S-])NCCNC(=S)[S-].[Mn+2]	inactive	inactive	inactive	inactive	inactive	–	inactive	inactive	inactive	inactive	inactive	inactive	inactive	–	inactive	–	inactive	inactive	–
CCCCC=O	inactive	inactive	inactive	inactive	inactive	–	inactive	–	inactive	inactive	inactive	inactive	inactive	inactive	inactive	inactive	inactive	inactive	–
